51 molecules from PubChem BioAssay can be followed below.

Test [1] concerns transactivating tegument protein VP16 (Human herpesvirus 1). The test can be described thus: compounds suppressing VP16-driven luciferase signal – cell-based, luminescence, single concentration, counter-screen for SRC2 inhibitor project (AID 652007). As to conditions: cell-based VP16 transactivation luciferase reporter, at 8.9 µM, stronger effect = higher value.
The target of test [2] is Nuclear receptor coactivator 2 (Homo sapiens) (UniProt Q15596). The test can be described thus: inhibition of GAL4-SRC2 driven luciferase expression – cell-based, luminescence, HEK293, triplicate, confirmation (AID 652008;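 active = mean inhibition above 46.5%, the solvent-only control mean plus 3 SD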;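 also: 0% = DMSO-treated cells and 100% = Gossypol at 36 µM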). As to conditions: HEK293 GAL4-SRC2 luciferase reporter, at 8.9 µM, stronger effect = higher value.

The structures appear in SMILES notation. A number with no mark means an inactive call. Calls of active or inactive are those of the source. Rule as the data show it, unless noted: active = inhibition above about 36%; inactive = the rest.

Nuclear receptor coactivator 2 (Homo sapiens), sequence (Q15596 whole entry, looked up, the tested form may be a part): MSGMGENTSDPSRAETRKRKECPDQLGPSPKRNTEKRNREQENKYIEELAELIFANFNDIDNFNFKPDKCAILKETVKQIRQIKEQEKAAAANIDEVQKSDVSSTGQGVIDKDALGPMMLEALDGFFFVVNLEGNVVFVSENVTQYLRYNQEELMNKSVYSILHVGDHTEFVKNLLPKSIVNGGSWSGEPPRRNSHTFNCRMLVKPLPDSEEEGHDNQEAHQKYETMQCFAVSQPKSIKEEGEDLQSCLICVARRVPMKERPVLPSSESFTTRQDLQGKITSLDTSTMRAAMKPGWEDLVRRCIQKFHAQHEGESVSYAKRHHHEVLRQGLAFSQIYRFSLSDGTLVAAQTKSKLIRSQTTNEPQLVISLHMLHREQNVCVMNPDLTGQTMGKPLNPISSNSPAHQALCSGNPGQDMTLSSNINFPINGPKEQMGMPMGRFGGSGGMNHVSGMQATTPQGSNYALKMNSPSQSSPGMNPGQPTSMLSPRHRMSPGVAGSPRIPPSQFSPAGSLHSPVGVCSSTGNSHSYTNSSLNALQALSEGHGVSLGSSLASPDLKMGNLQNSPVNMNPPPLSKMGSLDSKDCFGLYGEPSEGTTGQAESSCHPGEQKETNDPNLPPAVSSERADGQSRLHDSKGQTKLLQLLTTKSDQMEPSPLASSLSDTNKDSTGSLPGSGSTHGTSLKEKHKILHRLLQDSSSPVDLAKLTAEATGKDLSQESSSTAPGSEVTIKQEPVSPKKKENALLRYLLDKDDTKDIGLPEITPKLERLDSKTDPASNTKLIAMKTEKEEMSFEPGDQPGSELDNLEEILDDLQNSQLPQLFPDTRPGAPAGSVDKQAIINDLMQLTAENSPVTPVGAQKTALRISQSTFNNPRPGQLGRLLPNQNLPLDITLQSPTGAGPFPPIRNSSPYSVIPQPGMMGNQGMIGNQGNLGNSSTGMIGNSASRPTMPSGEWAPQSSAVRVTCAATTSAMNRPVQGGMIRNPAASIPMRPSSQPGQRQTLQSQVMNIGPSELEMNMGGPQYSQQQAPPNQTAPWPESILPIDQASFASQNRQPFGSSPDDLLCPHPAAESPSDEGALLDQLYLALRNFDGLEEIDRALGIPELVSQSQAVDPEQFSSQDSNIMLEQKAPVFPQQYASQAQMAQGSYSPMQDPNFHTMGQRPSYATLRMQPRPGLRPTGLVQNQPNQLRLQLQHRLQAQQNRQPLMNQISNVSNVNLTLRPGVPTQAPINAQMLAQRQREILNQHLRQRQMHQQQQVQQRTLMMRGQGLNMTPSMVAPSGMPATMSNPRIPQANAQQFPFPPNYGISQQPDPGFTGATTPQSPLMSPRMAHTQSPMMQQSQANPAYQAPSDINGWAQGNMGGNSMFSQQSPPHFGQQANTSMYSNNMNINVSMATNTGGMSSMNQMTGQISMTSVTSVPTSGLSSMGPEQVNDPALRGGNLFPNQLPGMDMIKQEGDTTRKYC

As to `O=C(Cc1ccc([N+](=O)[O-])cc1)Nc1cccc(C(=O)N2CCCCC2)c1`, the inhibition was 13.5% in test [1] and 23.7% in test [2].
The like results for `CCOC(=O)C1(CC2CC2)CCN(Cc2cnc(-c3ccccc3C)nc2)CC1` were, in that order, 3.57% and 3.04%.
The like results for `CCOC(=O)CN(C)C(=O)CCc1nnc(-c2ccc(-c3ccccc3)cc2)o1` were, in that order, -17.7% and 19.8%.
The like results for `CCS(=O)(=O)c1ncc(Cl)c(C(=O)Nc2ccc(S(=O)(=O)N3CCC(C)CC3)cc2)n1` were, in that order, 89.9% (active) and 86.7% (active).
For `CCN(CC)C(=O)C1CCCN(c2ncnc3c2cnn3-c2ccc(Cl)cc2)C1` (configuration not stated), the inhibition in test [1] was -32.6%; in test [2], 58.8% (active).
In the same order, the values of `CCOC(=O)C1=CCN(S(=O)(=O)c2ccc(C)cc2)C1c1ccccc1F` (configuration not stated) are -19.3% and -7.88%.
In the same order, the values of `O=c1[nH][nH]c(-c2ccccc2O)c1C(C[N+](=O)[O-])c1ccc(Br)cc1` (configuration not stated) are 24.3% and -0.61%.
The like results for `CCCc1ncc(CN2CCC(C(=O)Nc3cccc(-c4cscn4)c3)CC2)cn1` were, in that order, 12.2% and 15.5%.
For the molecule `COc1cc(NC(=O)COC(=O)c2[nH]c(C)c(C(C)=O)c2C)cc(OC)c1`, the inhibition in test [1] was 9.16%; in test [2], 15.2%.
Regarding `Cc1nc([N+](=O)[O-])c(Br)n1Cc1ccc(Cl)c(Cl)c1`, the values for the inhibition in test [1] and in test [2] were 10.6% and 43.9%, respectively.
In the same order, the values of `Clc1ccccc1/C=C/c1nc(-c2ccccn2)no1` are -11.4% and 18.9%.
For the molecule `O=C(CCl)Nc1cccc(S(=O)(=O)NC2=NCCC2)c1`, the inhibition is 76.2% (active) in test [1] and 38.1% in test [2].
The like results for `COC(=O)COc1ccc(S(=O)(=O)Nc2ccc3c(c2)OCCO3)cc1C` were, in that order, -11.5% and 6.48%.
In the same order, the values of `COc1cc2[nH]c3c(=O)n4c(nc3c2cc1OC)SCCC4` are -66.2% and 13.4%.
The like results for `CC(c1nccs1)N(C)C(=O)CCc1nnc(-c2ccc(-c3ccccc3)cc2)o1` (configuration not stated) were, in that order, -11% and 30.6%.
With `CCCCCc1c(C)nc(N2CCc3ccccc32)[nH]c1=O`, the inhibition is -17.3% in test [1] and 14.9% in test [2].
In the same order, the values of `COc1cc(/C=C/C(=O)Nc2ccc(OC)c(S(=O)(=O)N3CCOCC3)c2)ccc1OC(F)F` are 11% and 63.1% (active).
The like results for `CCCCc1ccc(N/C(N)=N/c2nc(C)cc(C)n2)cc1` were, in that order, 30.2% and 32.1%.
With `Cc1ccc(C(=O)/C=C/Nc2ccccn2)cc1`, the figures for the inhibition in test [1] and in test [2] were 31.1% and 77% (active), respectively.
In the case of `CCOc1ccc(NC(=O)c2ccccn2)cc1`, the results for the inhibition in test [1] and in test [2] were -15.2% and 25.7%, respectively.
In the same order, the values of `COC(=O)c1ccc(-c2nc3cc(N)ccc3o2)cc1` are -20.4% and 49.8% (active).
In the same order, the values of `N=c1nc(SCCC(=O)O)ss1` are 14.4% and 51.7% (active).
In the same order, the values of `COC(=O)c1ccc(CSc2nc3sc(C)c(C)c3c(=O)[nH]2)cc1` are -20.1% and -17.4%.
`O=C(COC(=O)CCN1C(=O)/C(=C\C=C\c2ccccc2)SC1=S)Nc1ccc(Br)cc1`: the inhibition in test [1] was 38.2% (active); in test [2], 74.3% (active).
The like results for `Cc1ccc(C)c(OCc2ccc(C(=O)Nc3ccc([N+](=O)[O-])cn3)o2)c1` were, in that order, 8.86% and 35.9%.
The like results for `O=C(Nc1ccc2nc3n(c(=O)c2c1)CCCCC3)c1c(F)ccc([N+](=O)[O-])c1F` were, in that order, 83% (active) and 75.5% (active).
The like results for `COc1cc(OC)c(-c2c3cc(O)c(=O)cc-3oc3cc(O)c(O)cc23)cc1OC` were, in that order, 9.48% and 3.62%.
In the case of `Cc1ccc(CN2C(=O)/C(=C\c3ccc(C(=O)NCc4cccnc4)cc3)Oc3ccccc32)cc1`, the inhibition is -0.83% in test [1] and 50.2% (active) in test [2].
The like results for `c1c2c(cc3sc(N4CCCCC4)nc13)OCCO2` were, in that order, -48.9% and 7.6%.
In the same order, the values of `Cn1nnnc1Sc1ncnc2scc(-c3ccc(Br)cc3)c12` are 25% and 37.2%.
The like results for `Cc1ccc(S(=O)(=O)N2[C@@H](c3ccc4c(c3)OCO4)C(C(=O)O)=C[C@H]2C(C)(C)C)cc1` were, in that order, -12.9% and 1.95%.
On to `O=C1N(Cc2cccc(Cl)c2)C[C@@H]2C[C@@H](c3cccc4cccnc34)N3CCC[C@@]123`, for which the inhibition in test [1] was -2.19%; in test [2], -23.5%.
`CCc1ccc(/C=C2\SC(=S)N(CCCC(=O)N3CCN(C)CC3)C2=O)cc1`: the inhibition in test [1] is -9.42%; in test [2], 11.9%.
The like results for `COc1ccc(C(=O)C(CN2CCOCC2)c2ccccc2)cc1F` (configuration not stated) were, in that order, -1.66% and 13.4%.
In the same order, the values of `CCOc1ccc(-c2cc(CCCC(=O)NCCCOC)no2)cc1` are 38.5% (active) and 52% (active).
For the molecule `COc1ccc(-n2nc3cc(C)c(N)c(Br)c3n2)cc1`, the inhibition in test [1] was -67.1%; in test [2], -140%.
On to `CC(C)(C)c1nn(-c2ccccc2)c2[nH]c(=O)c(CNc3ccc4c(c3)OCCO4)cc12`, for which the inhibition in test [1] is -7.89%; in test [2] it was 3.22%.
Consider `Cc1ccc(S(=O)(=O)CCSC(=N)N)cc1`, for which the inhibition is 2.05% in test [1] and 6.17% in test [2].
Take `O=C(CCl)N(Cc1ccccc1)c1ccccc1`: the inhibition in test [1] was 26%; in test [2], 48.6% (active).
In the same order, the values of `CS(=O)(=O)N(Cc1ccccc1Cl)c1ccc(C(=O)NCc2cccnc2)cc1` are -10.9% and 35.5%.
In the same order, the values of `Cc1ccc(C(C)C)c(OCc2ccc(C(=O)N/N=C/c3ccc(C(=O)O)cc3)cc2)c1` are -13.2% and 41.4%.
The like results for `COc1ccc(NC(=O)Nc2nnc(Cc3ccc(OC)c(OC)c3)s2)cc1` were, in that order, 4.37% and -0.57%.
Consider `CCCCCCCCN1C(=O)[C@H](CC(=O)NCCCC)C[C@@]2(C(=O)OCC)CCCC=C12`, for which the inhibition in test [1] was -14%; in test [2], -0.38%.
The like results for `COc1cc(NC(=O)CSCC(=O)Nc2cccc(C(F)(F)F)c2)c(Cl)cc1Cl` were, in that order, 5.02% and 5.14%.
In the same order, the values of `COc1ccc(/C=C2\SC(=S)N(CCC(=O)NC3C=CS(=O)(=O)C3)C2=O)cc1` (configuration not stated) are 3.55% and 62.1% (active).
In the same order, the values of `CCN(CC)S(=O)(=O)c1ccc(Cl)c(NC(=O)COc2ccc(OC)cc2[N+](=O)[O-])c1` are -24.3% and -28.8%.
On to `COC(=O)c1c(NC(=O)CCCC(=O)O)sc2c1CCCCC2`, for which the inhibition in test [1] is 29.6%; in test [2] it was 53.8% (active).
As to `CCC(C)[C@H](NC(=O)N1CCn2c1nc1ccccc12)C(=O)NCc1ccc(OC)cc1` (some centres not stated), the figures for the inhibition in test [1] and in test [2] were -13% and 8.36%, respectively.
As to `CCOc1ccc(/C=C/c2c([N+](=O)[O-])c(=O)n(C)c(=O)n2C)cc1`, the inhibition in test [1] was 7.01%; in test [2], 2.26%.
The like results for `CCC(C)[C@H](NC(=O)C1CC(=O)N(c2ccc(OC)cc2)C1)C(=O)N1CCCCC1` (some centres not stated) were, in that order, 6.37% and 10.3%.
For `CN(C)c1ccc(C2Nc3ccccc3C(=O)N2CCCN2CCOCC2)cc1` (configuration not stated), the inhibition in test [1] was -12.2%; in test [2], 2.92%.
